HIF-2a block – HIF-2a inhibition. 786-0 RCC cells HIF-2a reporter, luciferase luminescence, overnight. inhibition, % at 18.8 µM. 0.72% of 360,000 active. AID 624352;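 active = inhibition of the luminescence signal of 40% or more relative to plate controls, in a single-dose primary screen at 18.75 µM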
Peg3 prom inh – Peg3 promoter activity inhibition. HeLa PEG-Prom luciferase reporter, luminescence, overnight. inhibition, % at 20 µM. 1.7% of 360,000 active;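 active = inhibition of at least 50% at 20 µM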
TWEAK-Fn14 inh – TWEAK-Fn14 signaling inhibition; inhibition, % at 10 µM; 2% of 360,000 active; TWEAK-stimulated Fn14 reporter cells, luciferase luminescence, 8 h; in the data active = inhibition above about 50%
TROY signal inh – TROY signaling inhibition; Q293 LMP1-TROYcd NF-kB luciferase reporter, 4 h; inhibition, % at 10 µM; 0.98% of 360,000 active;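 active = compounds whose plate-normalised and pattern-corrected inhibition of the luciferase reporter signal at the single screening dose is 50% or more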
CF NFkB block – cystic fibrosis NF-kB activation inhibition | 0.86% of 360,000 active | KKLEB NF-kB-GFP reporter, PAF-induced, GFP fluorescence overnight | inhibition, % at 5 µM | AID 588850;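 active = at least 50% inhibition at 5 µM, scaled per plate between neutral and stimulator controls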;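 also: PAF is a Pseudomonas aeruginosa culture filtrate used as stimulus; plate controls were PAF-stimulated DMSO wells for no effect and unstimulated DMSO wells for full effect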
KKLEB cytotox – reduces viability of KKLEB cystic fibrosis airway cells; activity change (cytotoxicity), % at 5 µM; 0.36% of 360,000 active; KKLEB CF airway cells viability, ATPlite luminescence, overnight; active compounds read low; cells stimulated with P. aeruginosa culture filtrate;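 active = corrected activity change at or below -50% at 5 µM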
CF NFkB conf – confirmation of cystic fibrosis induced NF-kB inhibitors. shares compounds with CF NFkB block. 64% of 1,300 active. KKLEB CF airway cells, PAF-induced NF-kB-GFP fluorescence, overnight. AID 602472. inhibition, % at 5 µM; in the data active = inhibition above about 40%;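 also: stimulus PAF is a Pseudomonas aeruginosa filtrate and not platelet activating factor; plate controls were DMSO wells with stimulus for no effect and unstimulated DMSO wells for full effect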
Active calls of the source: *; . = no result shown; ! = a repeat was not active. Most compounds without a hit are left out; they make up all but 3.9% or so of the library.

SMILES	HIF-2a block	Peg3 prom inh	TWEAK-Fn14 inh	TROY signal inh	CF NFkB block	KKLEB cytotox	CF NFkB conf
Cc1ccc(Cc2c(-c3ccco3)nc3c(C)cc(Br)cn23)cc1	-1	-60	44	2	51*	-16	-14
CC(=O)Nc1ccc(NC(=O)CSc2nnc(-c3ccccc3)n2Cc2ccc3c(c2)OCO3)cc1	-6	-11	-21	-5	1	22	.
COC(=S)Nc1cccc(C(F)(F)F)c1	12	-2	-7	-10	4	-6	.
Cc1ccccc1C(=O)N1CCN(c2ccc(NC(=O)c3cccc(OC(C)C)c3)cc2)CC1	18	14	15	-4	53*	-11	53*
O=C(OCC(=O)N1CCCC1=O)c1cc(S(=O)(=O)N2CCOCC2)ccc1F	2	-1	4	12	-12	3	.
COC(=O)c1ccc2c(=O)[nH]c(CSc3nnc(C(F)(F)F)n3C)nc2c1	3	0	-1	2	-8	-8	.
CCOc1ccccc1N1CCN(C(=O)c2cc(-c3cc(OC)ccc3OC)nc3ccccc23)CC1	12	44	20	-27	65*	-6	63*
Cc1ccc(-c2c(C#N)c(N)n3c(nc4ccccc43)c2C#N)cc1	-1	47	20	37	55*	-37	50*
COCCn1c(C)cc(C(=O)COc2nc3ccccc3nc2C)c1C	-1	7	19	-16	3	-13	.
COc1ccc(-c2cc(=O)oc3cc(O)ccc23)cc1	-4	5	64*	26	82*	-4	86*
OC(CSc1ccccc1Cl)CN1CCN(c2ccc(F)cc2)CC1 (stereo unspecified)	-13	14	-13	3	-3	3	.
Cc1ccc(-c2ccnc3c(Cl)c(C)nn23)cc1	-23	3	-4	-17	-7	6	.
Cc1ccc(S(=O)(=O)Nc2cccc3ncccc23)s1	80*	103*	108*	85*	83*	5	109*
CC1CCc2nc3ccccc3c(C(=O)OCC(=O)NC3CCS(=O)(=O)C3)c2C1 (stereo unspecified)	15	6	2	-5	15	-10	.
Cc1ccc2cc(/C=C/C(=O)c3ccco3)c(Cl)nc2c1	-224	-165	18	-18	64*	-31	-101
COc1ccc(Cc2nnc(NC(=O)Nc3ccc(F)cc3)s2)cc1OC	17	10	22	25	25	-1	.
CCOC(=O)N1CCC(NC(=O)c2ccc3c(c2)sc2nc(-c4ccccc4)cn23)CC1	-143	-39	48	30	-33	12	.
CC(C)c1cccc(-c2ccc3c(c2)S(=O)(=O)c2cccc(C(=O)NCc4ccccc4)c2C3=O)c1	7	43	-50	15	26	-19	.
Cc1ccc(S(=O)(=O)N(C)C[C@@H]2Oc3ccc(NC(=O)CCC(F)(F)F)cc3CC(=O)N([C@@H](C)CO)C[C@@H]2C)cc1	9	9	0	31	53*	-18	43*
Cc1cc(C)c(C(N)=O)c(Nc2cccc3ccccc23)n1	8	-4	16	-8	50*	-8	24
COc1ccc(S(=O)(=O)N2CCCC(C(=O)N3CCN(c4ccccc4)CC3)C2)cc1Cl (stereo unspecified)	6	21	23	27	8	4	.
O=C(COC(=O)C1CCN(c2ccc(C(F)(F)F)cn2)CC1)Nc1cccc(F)c1	-4	-12	-26	-7	64*	-18	19
O=C1[C@H](Cc2ccccc2)NCCCC[C@H](c2ccc(Cl)cc2)N1Cc1ccccc1	16	32	-6	9	59*	-38	39
CC(=O)c1ccc2noc(-c3ccccc3)c2c1	-20	-16	2	-12	1	-5	.
COc1cc(C(=O)O/N=C(\N)c2ccc([N+](=O)[O-])cc2)cc(OC)c1OC	-23	-23	-32	-9	-5	4	.
SMILES	HIF-2a block	Peg3 prom inh	TWEAK-Fn14 inh	TROY signal inh	CF NFkB block	KKLEB cytotox	CF NFkB conf
CN(CC(=O)Nc1ccccc1Br)C(=O)c1n[nH]c2ccccc12	11	11	11	-3	-24	8	.
Cc1ccc(-n2sc3cc(F)ccc3c2=O)c(C)c1	-32	28	-3	-8	27	6	.
CC(C)CC(=O)NC1(C(F)(F)F)NC(=O)N(c2ccccc2)C1=O (stereo unspecified)	21	13	33	-10	7	-5	.
C[C@H](NC(=O)[C@@H]1Cc2ccccc2CN1)C(=O)Nc1ccc2c(c1)OCO2	-31	-47	-11	-31	2	-1	.
CC(=O)c1sc(NC(=O)CCS(=O)(=O)c2ccc(Cl)cc2)nc1C	-8	35	13	-14	56*	4	40*
CCOC(=O)c1ccc(NC(=O)CSc2nc(C)cc(=O)[nH]2)cc1	18	13	3	-3	3	-1	.
COc1ccc(CN(C(=O)CSc2nnc(-c3c[nH]c4ccccc34)o2)c2ccc(F)cc2)cc1OC	-176	107*	72*	38	63*	-8	68*
NC(=S)N1OC[C@@H]2COc3ccc4ccccc4c3[C@@H]21	11	-64	33	28	72*	-36	55*
C=CCC[C@@H](Cc1ccc(F)cc1)C(=O)OC[C@@H](Cc1c[nH]c2ccccc12)NC(=O)[C@@H](CC=C)CC(=O)N(CCO)Cc1ccccc1	-1	38	49	26	16	8	.
O=[N+]([O-])c1ccc(-n2nnnc2-c2ccccc2)cc1	-2	13	9	4	-4	-1	.
O=[N+]([O-])c1ccc(O)c(C2CCCCC2)c1	10	39	52*	61*	64*	-19	93*
Nc1cc2c(cc1Br)[nH]c(=O)c1ccccc12	-24	-7	24	-7	58*	-14	-59
COc1cccc2c(C)cc(N3CCCCCC3)nc12	17	7	-6	2	-3	-20	.
Oc1ccccc1C1CC(c2cccs2)=NC(c2ccc(Cl)cc2)N1 (stereo unspecified)	-47	18	14	-8	65*	-40	10
CCC(CO)Oc1cc(NCc2ccc(C(C)(C)C)cc2)c2ncn(C(C)C)c2c1 (stereo unspecified)	20	19	3	21	51*	1	29
O=C(NC1CCCC1)C(c1ccccc1)N(C(=O)c1ccco1)C1CCCC1 (stereo unspecified)	21	20	10	2	-23	-1	.
COc1ccc2ccc(O)c(CN3CCN(S(=O)(=O)c4cccc(C(F)(F)F)c4)CC3)c2c1	17	-1	28	-7	70*	-30	29
C[C@H](CO)N1C[C@H](C)[C@H](CN(C)S(=O)(=O)c2ccc(Cl)cc2)OCc2ccccc2-c2c(n(C)c3ccccc23)C1=O	-48	40	62*	24	86*	-6	4
COCCN(C(=O)CSc1nc2ccccc2c(=O)n1CC(C)C)c1c(N)n(Cc2ccccc2)c(=O)[nH]c1=O	12	23	9	13	-8	7	.
